Experimental data reported in PubChem BioAssay (NCI).
The panel holds about 79,000 compounds, 15% with a hit somewhere; the sample as a whole holds those more often. Active and inactive are the calls of the source. Rule as the data show it: active = growth inhibition above about 70%; inactive = the rest.

Assay: NCI Yeast Anticancer Drug Screen. Data for the cln2 rad14 strain (AID 165);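 also: 0% = growth equal to vehicle treated cultures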
Details: S. cerevisiae cln2 rad14 strain, at 50.0 µM, active compounds read high
How it was run: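 Strain: cln2 rad14 yeast, altered in cell cycle control and DNA damage repair. Read-out: growth inhibition vs vehicle.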

**Q.** With `O=c1[nH]c(NCc2ccc(Cl)cc2)nc2nc[nH]c12` as the compound, how does the growth inhibition read?
**A.** The growth inhibition was 12.2% (inactive).

**Q.** With `COc1ccc(C(O)C2CCCN(C)S2(=O)=O)cc1` (stereo not drawn) as the compound, how does the growth inhibition read?
**A.** Its growth inhibition is 15.5% (inactive).

**Q.** Which growth inhibition does the source give for `Clc1ccc([I+]c2ccc(Cl)cc2)cc1` here?
**A.** Its growth inhibition is 97.4% (active).

**Q.** For `CCCCCCCCCCCCCCCc1c(NC(C)(CC(C)(C)O)[P+](=O)O)c(=O)n(C)n1C` (stereo not drawn), which growth inhibition is on record?
**A.** The growth inhibition was -25.2% (inactive).

**Q.** With `CC(C)Nc1ncnc2c1cnn2-c1ccccc1` as the compound, how does the growth inhibition read?
**A.** The growth inhibition was -57.7% (inactive).

**Q.** With `CC(C)(C)c1cc(CCC(=O)Nc2ccc(Cl)cc2)[nH]c(=S)n1` as the compound, how does the growth inhibition read?
**A.** The growth inhibition was -8.85% (inactive).

**Q.** For `COC(=O)c1c2c(cc3c1CC1(C3)Cc3ccc4c(c3C1=O)CCC4)CCC2` (stereo not drawn), which growth inhibition is on record?
**A.** Its growth inhibition is -13.8% (inactive).

**Q.** For `O=Cc1ccccc1CCn1c(=O)c2cc3c(=O)n(CCc4ccccc4C=O)c(=O)c3cc2c1=O`, which growth inhibition is on record?
**A.** Its growth inhibition is -11.8% (inactive).

**Q.** With `NC(N)=N/N=C(\c1ccc(Cl)cc1)C1CC1` as the compound, how does the growth inhibition read?
**A.** The growth inhibition was -13.2% (inactive).

**Q.** With `Cc1ccc(CSCc2c(CSCc3ccc(C)cc3)c(CSCc3ccc(C)cc3)c(CSCc3ccc(C)cc3)c(CSCc3ccc(C)cc3)c2CSCc2ccc(C)cc2)cc1` as the compound, how does the growth inhibition read?
**A.** The growth inhibition was 29.8% (inactive).

**Q.** For `NC(C(=O)O)c1ccccc1` (stereo not drawn), which growth inhibition is on record?
**A.** The growth inhibition was -1.9% (inactive).

**Q.** For `[Mn+2].[Mn+2].c1ccc2c(c1)-c1nc-2nc2[n-]c(nc3nc(nc4[n-]c(n1)c1ccccc41)-c1ccccc1-3)c1cc3c4nc5nc(nc6[n-]c(nc7nc(nc([n-]4)c3cc21)-c1ccccc1-7)c1ccccc61)-c1ccccc1-5`, which growth inhibition is on record?
**A.** The growth inhibition was -21.2% (inactive).

**Q.** For `Cn1c(=O)c2c(nc(C[N+]3([O-])CCOCC3)n2C)n(C)c1=O`, which growth inhibition is on record?
**A.** The growth inhibition was 8.35% (inactive).

**Q.** For `O=C(c1ccccc1)c1ccncc1`, which growth inhibition is on record?
**A.** Its growth inhibition is -1% (inactive).

**Q.** With `CCOC(=O)c1[nH]cnc1N` as the compound, how does the growth inhibition read?
**A.** The growth inhibition was -46.1% (inactive).

**Q.** With `COc1ccccc1C(=O)NO` as the compound, how does the growth inhibition read?
**A.** Its growth inhibition is 8.05% (inactive).

**Q.** With `CCCC1OCC(O)C(C(O)C(=O)CN(Cc2ccccc2)Cc2ccccc2)O1` (stereo not drawn) as the compound, how does the growth inhibition read?
**A.** The growth inhibition was -9.5% (inactive).

**Q.** For `CCOC(=O)c1c(N)[nH]c(SSc2[nH]c(N)c(C(=O)OCC)c2C(=O)OCC)c1C(=O)OCC`, which growth inhibition is on record?
**A.** Its growth inhibition is 13.7% (inactive).

**Q.** With `O=C(O)Cc1cccc2c(=O)cc(Cc3ccccc3)oc12` as the compound, how does the growth inhibition read?
**A.** Its growth inhibition is 6.6% (inactive).

**Q.** For `COc1cc([N+](=O)[O-])ccc1C(=O)NC(CCC(=O)O)C(=O)O` (stereo not drawn), which growth inhibition is on record?
**A.** Its growth inhibition is -20.4% (inactive).

**Q.** For `CCCCCOc1ccc2ccccc2c1`, which growth inhibition is on record?
**A.** Its growth inhibition is -20.9% (inactive).

**Q.** With `OCC(O)CNc1ncnc2ccccc12` (stereo not drawn) as the compound, how does the growth inhibition read?
**A.** Its growth inhibition is -26.4% (inactive).

**Q.** For `Oc1cc(N2CCCC2)ccc1/C=N/N1C(=S)N(c2ccccc2)C(=Nc2ccccc2)C1=Nc1ccccc1`, which growth inhibition is on record?
**A.** Its growth inhibition is 6.7% (inactive).

Assay: NCI Yeast Anticancer Drug Screen. Data for the bub3 strain (AID 167)
Details: S. cerevisiae bub3 mutant strain, at 50.0 µM, active compounds read high
How it was run: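 Whole-cell yeast assay. The mutant strain was incubated with compounds, and growth inhibition was determined by comparison with vehicle-treated cells.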

**Q.** With `O=C1CSC(c2cccc(O)c2)N1c1nncs1` (stereo not drawn) as the compound, how does the growth inhibition read?
**A.** The growth inhibition was 14.2% (inactive).

**Q.** Which growth inhibition does the source give for `CCCCCCCCCC1CC(=O)OC23CCCC(=O)C12O3` (stereo not drawn) here?
**A.** Its growth inhibition is -8% (inactive).

**Q.** For `CC(C)NCC(O)COc1c2ccccc2nc2ccccc12` (stereo not drawn), which growth inhibition is on record?
**A.** The growth inhibition was -20.1% (inactive).

**Q.** With `CCCOc1ccc(C(=O)C(C(c2ccccc2)N2CCOCC2)N2CCOCC2)cc1` (stereo not drawn) as the compound, how does the growth inhibition read?
**A.** The growth inhibition was 35.8% (inactive).

**Q.** For `O=S(=O)(OI(O)CC(F)(F)F)C(F)(F)F`, which growth inhibition is on record?
**A.** The growth inhibition was 14.5% (inactive).

**Q.** For `Nc1ncnc2c1ncn2C1CCC(CP(=O)(O)O)C1` (stereo not drawn), which growth inhibition is on record?
**A.** The growth inhibition was -5.45% (inactive).

**Q.** With `O=C(CC(C(=O)c1cccs1)c1cccs1)c1ccsc1` (stereo not drawn) as the compound, how does the growth inhibition read?
**A.** Its growth inhibition is 2.9% (inactive).

**Q.** With `O=C(C[n+]1ccccc1CCCO)c1ccc(F)cc1` as the compound, how does the growth inhibition read?
**A.** The growth inhibition was 3% (inactive).

**Q.** For `CCOC(=O)NCC(C)(C)N(C(=O)OCC)c1ccccc1`, which growth inhibition is on record?
**A.** The growth inhibition was -37.8% (inactive).

**Q.** With `O=C(/C=C/c1cccc2ccccc12)c1ccccc1Cl` as the compound, how does the growth inhibition read?
**A.** The growth inhibition was -6.65% (inactive).

**Q.** For `O=C1NC(=O)C(Cc2ccco2)N1` (stereo not drawn), which growth inhibition is on record?
**A.** The growth inhibition was -35.5% (inactive).

**Q.** For `N=C1N=Nc2nc(C(C(=O)c3cccc(O)c3)c3nc4n(c3O)C(=N)N=N4)c(O)n21` (stereo not drawn), which growth inhibition is on record?
**A.** Its growth inhibition is -2.75% (inactive).

**Q.** For `CCOC(=O)\C(C#N)=C/C=C(C)/C(C)=C/Nc1ccc([N+](=O)[O-])cc1[N+](=O)[O-]`, which growth inhibition is on record?
**A.** Its growth inhibition is 0.8% (inactive).

**Q.** With `C[C@]1(CO)CCC[C@@]2(C)C1CC[C@H]1CC3C[C@]12CC[C@]3(C)O` (stereo partly drawn) as the compound, how does the growth inhibition read?
**A.** The growth inhibition was 32.6% (inactive).

**Q.** For `CC(=O)Nc1c(Cl)cccc1[N+](=O)[O-]`, which growth inhibition is on record?
**A.** Its growth inhibition is -5.8% (inactive).

**Q.** For `CCOC(=O)C1C/C(C)=C(/C)SCCCS1` (stereo not drawn), which growth inhibition is on record?
**A.** The growth inhibition was 5.05% (inactive).

**Q.** For `NC(=O)c1cc(Cl)ccc1O`, which growth inhibition is on record?
**A.** The growth inhibition was -4.05% (inactive).

**Q.** Which growth inhibition does the source give for `O=c1[nH]c(NCc2ccc(Cl)cc2)nc2nc[nH]c12` here?
**A.** Its growth inhibition is -8.55% (inactive).

**Q.** With `COc1ccc(C(O)C2CCCN(C)S2(=O)=O)cc1` (stereo not drawn) as the compound, how does the growth inhibition read?
**A.** The growth inhibition was 30.6% (inactive).

**Q.** Which growth inhibition does the source give for `Clc1ccc([I+]c2ccc(Cl)cc2)cc1` here?
**A.** The growth inhibition was 97% (active).

**Q.** Which growth inhibition does the source give for `CCCCCCCCCCCCCCCc1c(NC(C)(CC(C)(C)O)[P+](=O)O)c(=O)n(C)n1C` (stereo not drawn) here?
**A.** Its growth inhibition is -33.8% (inactive).

**Q.** With `CC(C)Nc1ncnc2c1cnn2-c1ccccc1` as the compound, how does the growth inhibition read?
**A.** The growth inhibition was 13.5% (inactive).

**Q.** With `CC(C)(C)c1cc(CCC(=O)Nc2ccc(Cl)cc2)[nH]c(=S)n1` as the compound, how does the growth inhibition read?
**A.** Its growth inhibition is -5.85% (inactive).

**Q.** For `COC(=O)c1c2c(cc3c1CC1(C3)Cc3ccc4c(c3C1=O)CCC4)CCC2` (stereo not drawn), which growth inhibition is on record?
**A.** Its growth inhibition is -21.1% (inactive).

**Q.** For `O=Cc1ccccc1CCn1c(=O)c2cc3c(=O)n(CCc4ccccc4C=O)c(=O)c3cc2c1=O`, which growth inhibition is on record?
**A.** Its growth inhibition is -4.35% (inactive).

**Q.** With `NC(N)=N/N=C(\c1ccc(Cl)cc1)C1CC1` as the compound, how does the growth inhibition read?
**A.** The growth inhibition was -65.3% (inactive).

**Q.** With `Cc1ccc(CSCc2c(CSCc3ccc(C)cc3)c(CSCc3ccc(C)cc3)c(CSCc3ccc(C)cc3)c(CSCc3ccc(C)cc3)c2CSCc2ccc(C)cc2)cc1` as the compound, how does the growth inhibition read?
**A.** Its growth inhibition is 1.75% (inactive).

**Q.** For `NC(C(=O)O)c1ccccc1` (stereo not drawn), which growth inhibition is on record?
**A.** The growth inhibition was -10.7% (inactive).

**Q.** With `[Mn+2].[Mn+2].c1ccc2c(c1)-c1nc-2nc2[n-]c(nc3nc(nc4[n-]c(n1)c1ccccc41)-c1ccccc1-3)c1cc3c4nc5nc(nc6[n-]c(nc7nc(nc([n-]4)c3cc21)-c1ccccc1-7)c1ccccc61)-c1ccccc1-5` as the compound, how does the growth inhibition read?
**A.** The growth inhibition was 0.4% (inactive).

**Q.** For `Cn1c(=O)c2c(nc(C[N+]3([O-])CCOCC3)n2C)n(C)c1=O`, which growth inhibition is on record?
**A.** Its growth inhibition is -11.5% (inactive).

**Q.** For `O=C(c1ccccc1)c1ccncc1`, which growth inhibition is on record?
**A.** Its growth inhibition is -1.9% (inactive).

**Q.** For `CCOC(=O)c1[nH]cnc1N`, which growth inhibition is on record?
**A.** Its growth inhibition is 1.15% (inactive).

**Q.** With `COc1ccccc1C(=O)NO` as the compound, how does the growth inhibition read?
**A.** The growth inhibition was -14.2% (inactive).

**Q.** With `CCCC1OCC(O)C(C(O)C(=O)CN(Cc2ccccc2)Cc2ccccc2)O1` (stereo not drawn) as the compound, how does the growth inhibition read?
**A.** Its growth inhibition is -3.8% (inactive).

**Q.** For `CCOC(=O)c1c(N)[nH]c(SSc2[nH]c(N)c(C(=O)OCC)c2C(=O)OCC)c1C(=O)OCC`, which growth inhibition is on record?
**A.** Its growth inhibition is 17.8% (inactive).

**Q.** For `O=C(O)Cc1cccc2c(=O)cc(Cc3ccccc3)oc12`, which growth inhibition is on record?
**A.** The growth inhibition was 20.1% (inactive).

**Q.** For `COc1cc([N+](=O)[O-])ccc1C(=O)NC(CCC(=O)O)C(=O)O` (stereo not drawn), which growth inhibition is on record?
**A.** Its growth inhibition is 28.6% (inactive).

**Q.** With `CCCCCOc1ccc2ccccc2c1` as the compound, how does the growth inhibition read?
**A.** The growth inhibition was 10.2% (inactive).

**Q.** For `OCC(O)CNc1ncnc2ccccc12` (stereo not drawn), which growth inhibition is on record?
**A.** The growth inhibition was 1.7% (inactive).

**Q.** Which growth inhibition does the source give for `Oc1cc(N2CCCC2)ccc1/C=N/N1C(=S)N(c2ccccc2)C(=Nc2ccccc2)C1=Nc1ccccc1` here?
**A.** Its growth inhibition is -30.6% (inactive).
